# Experimental data: PubChem BioAssay AID1063 (University of Pittsburgh Molecular Library Screening Center, 2008)
# Screen size: about 200,000 compounds; about 18,000 (9%) were called active. Rule as the data show it: active = inhibition above about 50%; inactive = the rest. Shown is part of a subset that was picked to be rich in actives.
# Assay: antileishmanial activity against promastigotes – primary screen (AID 1063);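 also: promastigotes grown with compound for 44 hours at 28 °C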
# Conditions: Leishmania major promastigotes, resazurin fluorescence viability; at 10 µM; hits give high values
row,Compound,inhibition
1,CCN(CC)S(=O)(=O)c1ccc(OC(C)C)c(N)c1,-4.13% (inactive)
2,COc1cc(OC)c(C(=O)OCC(=O)N2CC(=O)Nc3ccccc32)cc1OC,-4.64% (inactive)
3,CC(C)CC(=O)NC(=S)Nc1ccc(F)cc1F,-0.93% (inactive)
4,O=C1N(c2ccc(Cl)cc2)C(c2ccc(Cl)cc2)N2CCCN12 (configuration not stated),-2.86% (inactive)
5,C/C(=N\NC(=O)c1cccc(N2CCCC2=O)c1)c1ccc(N)cc1,-3.01% (inactive)
6,Cn1nc(-c2ccccc2)c(CO)c1Sc1ccccc1,18.3% (inactive)
7,O=c1c2cc3c(=O)n(CC4CCCO4)c(=O)c3cc2c(=O)n1CC1CCCO1 (configuration not stated),-5.65% (inactive)
8,CCOC(=O)C1CCN(C(c2cc3cc(C)cc(C)c3[nH]c2=O)c2nnnn2C2CCCCC2)CC1 (configuration not stated),88.6% (active)
9,CCn1c(-c2ccncc2)n[nH]c1=S,-0.2% (inactive)
10,COc1ccccc1N1CCN(/N=C\C(Br)=C\c2ccccc2)CC1,-5.39% (inactive)
11,CC(C)(C)NCCCOc1ccc(Cl)cc1C(C)(C)C,100% (active)
12,CCOc1cnc(-c2c(-c3ccccc3Cl)noc2C)o1,-0.43% (inactive)
13,CCOc1ccc(Br)cc1CSC(=N)N,33.2% (inactive)
14,O=C(Cc1ccc(S(=O)(=O)N2CCCC2)s1)NC1CCCCCC1,93.5% (active)
15,N#Cc1ncc(C(F)(F)F)cc1Oc1cccnc1,-5.89% (inactive)
16,O=C(COC(=O)CCc1ccc(S(=O)(=O)N2CCOCC2)cc1)Nc1cccc(Cl)c1,-4.95% (inactive)
17,Cc1ccccc1CN1CCN(CC(=O)NCc2ccccn2)C1=O,-4.22% (inactive)
18,CCOC(=O)/C(=N\Nc1ccccc1Cl)N(C)C1CCS(=O)(=O)C1 (configuration not stated),-1.23% (inactive)
19,CCOc1ccc(NS(=O)(=O)c2cc(C)c(C)cc2C)cc1,5.1% (inactive)
20,O=C(Nc1cccc2ncccc12)C(Cl)(Cl)Cl,-0.02% (inactive)
21,O=C(NCCCN1CCOCC1)c1ccccc1NS(=O)(=O)c1ccc(Br)cc1,-7.24% (inactive)
22,O=C(c1ccccc1)c1ccc(OCC(O)CN2CCCC2)cc1 (configuration not stated),31.6% (inactive)
23,O=S(=O)(NC1CC1)c1ccc2c3c(cccc13)CC2,3.72% (inactive)
24,Nc1[nH]c(=S)nc2nc(-c3ccccc3)c(-c3ccccc3)nc12,29.6% (inactive)
25,Cc1ccc(S(=O)(=O)C(C#N)c2nc3ccccc3nc2N2CCCC2)cc1C (configuration not stated),-2.26% (inactive)

row,Compound,inhibition
1,COc1ccccc1N1CCN(C(=O)c2c(-c3c(Cl)cccc3Cl)noc2C)CC1,98.5% (active)
2,Cc1c(Br)c([N+](=O)[O-])nn1CC(=O)Nc1sc2c(c1C(=O)OC(C)C)CCC(C)C2 (configuration not stated),-5.92% (inactive)
3,O=C(Cn1cc(-c2nnnn2-c2ccc(Cl)cc2)c(=O)c2ccccc21)c1ccccc1,-4.69% (inactive)
4,N=C(N)SCc1cccc2ccccc12,5.8% (inactive)
5,Fc1ccccc1COc1ccccc1CNCc1ccncc1,98.5% (active)
6,CN(CC(=O)Nc1ccccc1F)CC(=O)Nc1ccccc1Br,-4.41% (inactive)
7,O=C(/C=C/c1ccc(OCc2c(F)cccc2Cl)cc1)N1CCOCC1,35.5% (inactive)
8,O=C(Nc1ccc(S(=O)(=O)N2CCCC2)cc1Cl)C1=COCCO1,13.3% (inactive)
9,O=C(CCCO)N/N=C/c1cc(Br)ccc1O,12.7% (inactive)
10,CN(C)CCCn1c(SCCN2C(=O)c3ccccc3C2=O)nc2ccccc2c1=O,-2.2% (inactive)
11,CCCCC(=O)NNC(=S)NC(=O)C(c1ccccc1)c1ccccc1,22.8% (inactive)
12,COc1cc(NC(=S)NCc2ccco2)c(OC)cc1Cl,7.75% (inactive)
13,CC1(C)CN(c2ccc(-c3ccnc4ncnn34)cc2)C1=O,8.31% (inactive)
14,O=C1/C(=C\c2cccnc2)CN(Cc2ccccc2)C/C1=C\c1cccnc1,100% (active)
15,Cc1ccccc1C(CC(=O)c1cccs1)C(C#N)C#N (configuration not stated),83.5% (active)
16,Cc1cc(/C=C2/NC(=O)NC2=O)c(C)n1-c1cccnc1,60.6% (active)
17,N#Cc1c(C(F)(F)F)cc(-c2ccc(Cl)cc2)nc1SCC(=O)O,-6.26% (inactive)
18,CC(=O)c1ccc2c(c1)c1ccccc1n2CC(C)C,9.99% (inactive)
19,CCN(CC)C(=O)Oc1ccc(OC(=O)N(CC)CC)cc1,-5.77% (inactive)
20,CC(C)CC[n+]1ccn(C2=C([O-])c3ccccc3C(=O)/C2=N\S(=O)(=O)c2ccccc2)c1,77.1% (active)
21,COc1ccc(CS(=O)/C(Cl)=C(/Cl)C(=O)Nc2ccc(OC)nc2)cc1 (configuration not stated),101% (active)
22,CCOC(=O)c1cc2c(=O)[nH]c(C(Cl)(Cl)Cl)nc2o1,-8.22% (inactive)
23,COCCCNc1nc2c(-c3cccc(C(F)(F)F)c3)nnn2c2ccccc12,0.99% (inactive)
24,O=C(O)C1CC=CCC1C(=O)Nc1ccccc1C(=O)N1CCN(c2ccccc2)CC1 (configuration not stated),-4.97% (inactive)
25,Fc1cccc(Cc2noc(CN3CCN(c4cnccn4)CC3)n2)c1,-3.37% (inactive)

row,Compound,inhibition
1,O=C(CCC(=O)OCc1ccc(Cl)cc1)Nc1ccccc1,-2.39% (inactive)
2,COC(=O)c1c(NC(=O)CN2CCN(S(=O)(=O)c3ccccc3[N+](=O)[O-])CC2)sc2c1CCC(C)C2 (configuration not stated),76.2% (active)
3,COc1ccc(/C=N/S(=O)(=O)c2ccccc2)cc1OC,0.14% (inactive)
4,Cc1nc(N=C(N)N)nc2c(C)cccc12,99.5% (active)
5,COc1cc(OC)cc(-c2nc3ccccc3c(=O)n2NC(=O)c2cccnc2Cl)c1,46.3% (inactive)
6,CCCCn1c(=S)[nH]c2cc(S(=O)(=O)N3CCCCC3)ccc21,96.4% (active)
7,COc1ccc2ccccc2c1CNc1nnnn1C,1.31% (inactive)
8,COCCCNC(NC(=O)c1ccc(OC)cc1)C(Cl)(Cl)Cl (configuration not stated),-5.56% (inactive)
9,Cc1ccc(NC(=O)OCCNC(=O)c2ccncc2)cc1,0.55% (inactive)
10,Cc1cc(C(=O)OCC(=O)N2c3ccccc3NC(=O)C2(C)C)c(C)n1-c1ccccc1,21.6% (inactive)
11,Cc1nc2ccccc2n1CC(=O)N/N=C/c1cccnc1,-4.45% (inactive)
12,Cc1cccc2cc(C#N)c(N3CCCC3)nc12,4.74% (inactive)
13,CN1CCN(c2ccc(S(=O)(=O)Nc3ccccc3)cc2[N+](=O)[O-])CC1,63.2% (active)
14,O=C(Nn1c(-c2ccccc2)nc2ccccc2c1=O)c1ccc([N+](=O)[O-])cc1,-4.12% (inactive)
15,CCOc1ccc(CN(Cc2ccco2)S(=O)(=O)c2ccc(-n3cnnn3)c(OC)c2)cc1,95.5% (active)
16,COc1cccc(CC2(CO)CCCN(CC3=Cc4cc(OC)ccc4OC3)C2)c1 (configuration not stated),-1.53% (inactive)
17,Cc1ccc(SCCC(=O)OCC(=O)Nc2ncc(Cl)cc2Cl)cc1,-4.94% (inactive)
18,O=C(c1cn(-c2ccccc2)nc1-c1cccnc1)N1CCCCC1,-1.11% (inactive)
19,Cc1cccc(S(=O)(=O)CC(=O)Nc2nc(-c3ccccc3)cs2)c1,98.6% (active)
20,O=C(CC(=O)N/N=C\c1ccc(F)cc1)NCCc1ccccc1,-0.64% (inactive)
21,CCNC(=O)CC1C(=O)N(c2ccc(OC)cc2)C(=S)N1CCc1ccncc1 (configuration not stated),-4.31% (inactive)
22,O=C(c1ccc(Cl)c([N+](=O)[O-])c1)N1CCN(c2ccccc2)CC1,-0.23% (inactive)
23,Cc1sc2c(c1C)c(=O)n(-c1ccccc1)c(=O)n2CC(=O)NCC1CCCO1 (configuration not stated),-0.67% (inactive)
24,CCC1CCCCN1C(=S)Nc1ccc(C(C)=O)cc1 (configuration not stated),-8.59% (inactive)
25,O=C(c1ccc2c(c1)OCO2)N1CCOCC1,-6.99% (inactive)

row,Compound,inhibition
1,Cc1cccc(C2c3[nH]c4ccccc4c3CCN2C(=O)c2cc(-c3cccn3C)n[nH]2)n1 (configuration not stated),70.9% (active)
2,COc1cc(/C=C/C(=O)O)cc(S(=O)(=O)Nc2ccccc2SC)c1OC,46.9% (inactive)
3,Cc1cc2cc(CNC(=O)c3cccs3)ccc2[nH]1,-4.21% (inactive)
4,O=C(C1CCN(C2CCN(Cc3cccc4c3OCO4)CC2)CC1)N1CCOCC1,76.2% (active)
5,S=c1[nH]nc(CSCc2ccc(Cl)cc2Cl)n1-c1ccccc1,14.5% (inactive)
6,O=c1c2sccc2nc(SCc2cc(=O)n3ccccc3n2)n1-c1ccc(Br)cc1,12.1% (inactive)
7,Cn1cc([N+](=O)[O-])c(C(=O)Nc2ccc3c(c2)OCCO3)n1,10.7% (inactive)
8,Cn1ncc2c(Nc3cccc4ccccc34)ncnc21,-6.4% (inactive)
9,Cc1cc(C)n2nc(SCC(N)=O)nc2n1,4.1% (inactive)
10,COc1ccccc1-n1ccnc1SCC(=O)NC(C)(C)C,-1.52% (inactive)
11,Cc1ccc2nc(COc3ccc(N(C)S(=O)(=O)c4ccccc4)cc3)cc(=O)n2c1,-0.08% (inactive)
12,CCOC(=O)N1CCN(CCC(=O)Nc2cc(OC)ccc2OC)CC1,-3.46% (inactive)
13,O=C(NC1CCN(Cc2ccccc2)CC1)c1ccccc1F,62.4% (active)
14,O=C(COC(=O)c1cc2c(s1)CCCC2)NCc1ccccc1Cl,-8.28% (inactive)
15,Cc1ccc(S(=O)(=O)N2CCN(Cc3cccc(C)c3O)CC2)cc1,-1.84% (inactive)
16,Cn1c2ccccc2c2c(C(=O)N3CCN(c4ccc(F)cc4)CC3)cn(C3CCCC3)c(=O)c21,99.4% (active)
17,CSc1ccccc1C(=O)NCc1ccccc1,-0.25% (inactive)
18,CCN1CCCC1CNc1ncnc2c1[nH]c1ccc(F)cc12 (configuration not stated),78.6% (active)
19,O=C(NCc1ccncc1)C(=O)NCc1ccco1,-7.02% (inactive)
20,O=C(NC1CCCCC1)C1CCCN(S(=O)(=O)c2cccs2)C1 (configuration not stated),-2.02% (inactive)
21,CC(C)n1c(O)c(N=Nc2ccccn2)c2ccccc21,56.6% (active)
22,Cc1cc(OCCN2CCCC2)ccc1C(C)C,96.4% (active)
